# The supplement of paper PMC12819154, “High-throughput peptide-centric local stability assay extends protein–ligand identification to membrane proteins, tissues and bacteria” (Nature Structural & Molecular Biology, 2025)
# Key:
# [1] = compound: T1, CN[C@@H]1C[C@H]2O[C@@](C)([C@@H]1OC)n1c3ccccc3c3c4c(c5c6ccccc6n2c5c31)C(=O)NC4 [staurosporine]; experiment: log2 fold change of tryptic peptide abundance, ligand vs vehicle (limited proteolysis) (log2 ratio); higher = more trypsin-susceptible (destabilized); settings: ligand concentration: 20 uM; sample: mouse liver crude lysate; replicate design: treated separately
# [2] = compound: T1, staurosporine; experiment: as above; settings: ligand concentration: 20 uM; sample: K562 cleared lysate; digestion: 4 min, 22 C (HT-PELSA RT4min, Orbitrap Astral)
# Sequence of UniProt O70503 (O70503 whole entry): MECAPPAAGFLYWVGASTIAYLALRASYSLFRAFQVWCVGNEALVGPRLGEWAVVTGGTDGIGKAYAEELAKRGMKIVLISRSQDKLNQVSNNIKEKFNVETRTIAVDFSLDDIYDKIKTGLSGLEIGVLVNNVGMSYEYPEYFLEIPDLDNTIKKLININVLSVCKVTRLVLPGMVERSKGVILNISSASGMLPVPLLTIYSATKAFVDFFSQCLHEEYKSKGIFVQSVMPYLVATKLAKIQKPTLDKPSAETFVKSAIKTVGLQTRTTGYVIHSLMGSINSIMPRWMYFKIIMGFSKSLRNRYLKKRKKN
# Sequence of UniProt O08648 (O08648 whole entry): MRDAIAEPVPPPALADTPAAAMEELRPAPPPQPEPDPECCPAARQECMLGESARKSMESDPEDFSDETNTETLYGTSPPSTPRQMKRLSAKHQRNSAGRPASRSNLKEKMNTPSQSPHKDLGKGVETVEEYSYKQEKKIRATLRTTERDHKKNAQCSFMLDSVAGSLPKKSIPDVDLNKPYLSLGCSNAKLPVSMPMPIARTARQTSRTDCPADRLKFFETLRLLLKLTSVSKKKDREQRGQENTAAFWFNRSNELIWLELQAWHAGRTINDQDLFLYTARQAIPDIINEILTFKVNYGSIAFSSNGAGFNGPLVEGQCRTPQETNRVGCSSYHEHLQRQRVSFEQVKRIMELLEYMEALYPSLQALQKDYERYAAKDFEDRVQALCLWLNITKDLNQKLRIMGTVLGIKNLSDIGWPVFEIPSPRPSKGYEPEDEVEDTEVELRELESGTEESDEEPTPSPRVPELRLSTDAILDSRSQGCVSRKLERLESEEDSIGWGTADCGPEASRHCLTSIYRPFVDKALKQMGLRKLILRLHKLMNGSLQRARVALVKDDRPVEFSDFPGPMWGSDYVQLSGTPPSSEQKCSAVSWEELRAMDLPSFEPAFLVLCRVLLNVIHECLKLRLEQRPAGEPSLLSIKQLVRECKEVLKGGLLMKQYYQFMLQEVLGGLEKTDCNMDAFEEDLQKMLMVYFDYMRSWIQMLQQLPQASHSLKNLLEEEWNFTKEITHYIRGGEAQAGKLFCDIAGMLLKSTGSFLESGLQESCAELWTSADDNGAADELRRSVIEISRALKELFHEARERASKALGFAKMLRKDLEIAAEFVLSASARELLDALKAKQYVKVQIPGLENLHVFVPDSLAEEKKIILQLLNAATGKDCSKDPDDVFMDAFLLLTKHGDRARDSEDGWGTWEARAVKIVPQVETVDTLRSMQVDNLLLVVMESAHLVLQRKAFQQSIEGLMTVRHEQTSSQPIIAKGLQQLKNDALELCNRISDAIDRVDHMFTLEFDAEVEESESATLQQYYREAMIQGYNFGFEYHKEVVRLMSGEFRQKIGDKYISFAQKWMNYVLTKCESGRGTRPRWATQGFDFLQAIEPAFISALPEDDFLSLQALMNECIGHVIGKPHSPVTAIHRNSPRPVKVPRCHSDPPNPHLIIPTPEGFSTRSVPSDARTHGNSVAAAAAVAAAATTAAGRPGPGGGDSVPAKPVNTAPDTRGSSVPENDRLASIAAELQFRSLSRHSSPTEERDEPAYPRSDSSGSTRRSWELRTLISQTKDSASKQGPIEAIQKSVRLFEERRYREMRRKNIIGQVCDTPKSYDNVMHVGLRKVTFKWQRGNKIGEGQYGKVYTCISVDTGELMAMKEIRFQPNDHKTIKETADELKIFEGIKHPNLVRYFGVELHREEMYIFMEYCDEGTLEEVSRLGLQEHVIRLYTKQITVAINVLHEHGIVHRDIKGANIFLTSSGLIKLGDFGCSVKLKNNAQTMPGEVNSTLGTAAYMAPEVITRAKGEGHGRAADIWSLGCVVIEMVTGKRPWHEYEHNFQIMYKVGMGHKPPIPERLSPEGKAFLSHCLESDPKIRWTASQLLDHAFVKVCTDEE
# Sequence of UniProt Q921S7 (Q921S7 whole entry): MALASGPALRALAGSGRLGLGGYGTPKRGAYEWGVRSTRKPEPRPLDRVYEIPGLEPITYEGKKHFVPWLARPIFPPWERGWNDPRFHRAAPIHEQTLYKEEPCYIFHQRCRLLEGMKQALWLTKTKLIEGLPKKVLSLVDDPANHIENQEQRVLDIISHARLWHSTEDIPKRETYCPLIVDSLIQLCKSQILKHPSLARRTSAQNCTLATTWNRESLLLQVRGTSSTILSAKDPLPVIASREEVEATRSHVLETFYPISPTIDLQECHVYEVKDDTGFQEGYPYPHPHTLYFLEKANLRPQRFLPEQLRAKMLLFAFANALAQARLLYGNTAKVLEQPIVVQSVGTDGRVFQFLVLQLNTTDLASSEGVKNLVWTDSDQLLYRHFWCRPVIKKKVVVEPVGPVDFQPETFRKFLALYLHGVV
# Sequence of UniProt Q8TEQ6 (Q8TEQ6 whole entry): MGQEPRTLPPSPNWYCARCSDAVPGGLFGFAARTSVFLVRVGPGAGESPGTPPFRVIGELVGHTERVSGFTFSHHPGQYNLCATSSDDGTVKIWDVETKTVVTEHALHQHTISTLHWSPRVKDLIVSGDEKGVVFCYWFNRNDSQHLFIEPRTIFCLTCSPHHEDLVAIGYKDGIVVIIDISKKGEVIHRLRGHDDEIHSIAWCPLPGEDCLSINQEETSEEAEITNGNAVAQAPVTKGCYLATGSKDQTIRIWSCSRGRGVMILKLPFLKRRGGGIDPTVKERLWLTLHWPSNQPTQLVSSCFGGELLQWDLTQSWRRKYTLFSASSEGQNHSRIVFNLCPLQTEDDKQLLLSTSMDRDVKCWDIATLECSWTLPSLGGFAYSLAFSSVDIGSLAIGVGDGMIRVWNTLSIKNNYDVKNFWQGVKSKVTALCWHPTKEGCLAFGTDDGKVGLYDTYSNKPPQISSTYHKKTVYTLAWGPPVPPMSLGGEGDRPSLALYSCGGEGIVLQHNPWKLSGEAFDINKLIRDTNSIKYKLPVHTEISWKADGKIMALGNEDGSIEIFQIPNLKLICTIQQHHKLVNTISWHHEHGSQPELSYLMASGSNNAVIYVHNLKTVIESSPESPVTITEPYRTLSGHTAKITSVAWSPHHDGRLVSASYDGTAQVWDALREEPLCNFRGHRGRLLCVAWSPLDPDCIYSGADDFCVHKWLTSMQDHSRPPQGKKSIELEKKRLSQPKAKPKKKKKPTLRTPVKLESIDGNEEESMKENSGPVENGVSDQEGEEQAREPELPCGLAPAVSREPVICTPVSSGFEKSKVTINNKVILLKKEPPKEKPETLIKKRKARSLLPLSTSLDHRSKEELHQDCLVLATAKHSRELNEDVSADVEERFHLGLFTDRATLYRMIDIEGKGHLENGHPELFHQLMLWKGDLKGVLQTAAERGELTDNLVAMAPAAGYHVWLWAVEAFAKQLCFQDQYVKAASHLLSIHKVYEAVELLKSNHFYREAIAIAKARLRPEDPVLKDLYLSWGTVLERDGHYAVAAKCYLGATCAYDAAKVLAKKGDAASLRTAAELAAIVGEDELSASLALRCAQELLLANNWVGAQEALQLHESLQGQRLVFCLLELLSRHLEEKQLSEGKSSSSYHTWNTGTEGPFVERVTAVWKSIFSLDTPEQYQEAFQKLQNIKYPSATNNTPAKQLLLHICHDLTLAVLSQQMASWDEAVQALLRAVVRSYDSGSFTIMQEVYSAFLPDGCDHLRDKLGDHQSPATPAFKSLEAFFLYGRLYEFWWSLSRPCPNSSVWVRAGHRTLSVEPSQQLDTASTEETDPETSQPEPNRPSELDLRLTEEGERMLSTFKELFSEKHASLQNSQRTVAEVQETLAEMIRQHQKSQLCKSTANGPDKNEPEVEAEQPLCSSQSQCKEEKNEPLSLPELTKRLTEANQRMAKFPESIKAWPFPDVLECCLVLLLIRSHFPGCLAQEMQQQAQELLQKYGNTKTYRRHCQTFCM
# Sequence of UniProt Q9QVP9 (Q9QVP9 whole entry, looked up): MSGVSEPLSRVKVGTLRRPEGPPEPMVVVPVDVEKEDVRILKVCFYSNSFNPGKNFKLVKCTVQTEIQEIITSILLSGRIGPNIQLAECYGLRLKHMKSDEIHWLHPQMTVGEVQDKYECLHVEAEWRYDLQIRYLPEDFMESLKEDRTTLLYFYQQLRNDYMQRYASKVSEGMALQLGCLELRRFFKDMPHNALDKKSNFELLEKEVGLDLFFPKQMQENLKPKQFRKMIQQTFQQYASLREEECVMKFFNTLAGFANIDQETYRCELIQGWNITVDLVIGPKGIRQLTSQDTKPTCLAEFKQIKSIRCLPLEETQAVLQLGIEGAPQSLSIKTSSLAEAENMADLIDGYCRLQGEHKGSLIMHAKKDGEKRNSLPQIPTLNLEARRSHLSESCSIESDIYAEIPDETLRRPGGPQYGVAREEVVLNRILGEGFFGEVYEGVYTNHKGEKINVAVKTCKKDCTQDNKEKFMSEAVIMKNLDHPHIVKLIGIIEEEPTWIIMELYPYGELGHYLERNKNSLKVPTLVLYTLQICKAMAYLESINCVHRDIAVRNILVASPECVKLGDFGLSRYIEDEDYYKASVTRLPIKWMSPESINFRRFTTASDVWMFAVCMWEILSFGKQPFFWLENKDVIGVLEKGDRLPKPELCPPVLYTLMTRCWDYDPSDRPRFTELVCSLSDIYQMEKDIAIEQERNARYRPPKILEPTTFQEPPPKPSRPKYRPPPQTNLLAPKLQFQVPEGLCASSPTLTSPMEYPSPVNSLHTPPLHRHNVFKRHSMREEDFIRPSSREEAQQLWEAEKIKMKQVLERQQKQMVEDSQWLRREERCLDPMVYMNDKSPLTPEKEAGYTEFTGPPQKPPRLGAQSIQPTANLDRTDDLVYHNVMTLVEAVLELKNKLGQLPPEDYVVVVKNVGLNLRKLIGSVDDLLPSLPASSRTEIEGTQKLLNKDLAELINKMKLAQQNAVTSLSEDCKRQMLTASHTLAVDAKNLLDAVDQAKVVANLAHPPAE
# Sequence of UniProt O88630 (O88630 whole entry): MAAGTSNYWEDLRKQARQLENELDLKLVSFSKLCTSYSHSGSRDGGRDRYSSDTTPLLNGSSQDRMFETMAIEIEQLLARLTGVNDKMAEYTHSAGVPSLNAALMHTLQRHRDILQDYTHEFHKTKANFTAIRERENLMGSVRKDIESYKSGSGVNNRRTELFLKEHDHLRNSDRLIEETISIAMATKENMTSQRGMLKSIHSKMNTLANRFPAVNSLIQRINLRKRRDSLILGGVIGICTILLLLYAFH
Target,log2 fold change [1],log2 fold change [2]
"UniProt Q9WTU6 (peptide sequence: MLVIDPDKR, peptide start residue: 301)",-1.15,
"UniProt Q921S7 (peptide sequence: HFVPWLAR, peptide start residue: 65)",0.415,
"UniProt O70551 (peptide sequence: SAEHYTETALDEIR, peptide start residue: 113)",-2.75,
"UniProt O70503 (peptide sequence: IQKPTLDKPSAETFVK, peptide start residue: 242)",0.192,
"UniProt O88630 (peptide sequence: MNTLANRFPAVNSLIQR, peptide start residue: 205)",0.676,
"GEMIN5 (peptide sequence: MLSTFKELFSEK, peptide start residue: 1352) (UniProt Q8TEQ6)",,-1
"UniProt Q9QVP9 (peptide sequence: CWDYDPSDRPR, peptide start residue: 661)",-1.22,
"UniProt P34914 (peptide sequence: NWKWSCK, peptide start residue: 471)",0.437,
"UniProt P55264 (peptide sequence: ELFDELVK, peptide start residue: 63)",-2.24,
"UniProt O08648 (peptide sequence: IFEGIKHPNLVR, peptide start residue: 1382)",-0.814,
"UniProt P24604 (peptide sequence: ELGSGLFGVVR, peptide start residue: 374)",-0.989,
